Compounds with a hit are over-represented: about 3% of the library has one in this group of screens.
Rv3671c protease: inhibits the M. tuberculosis serine protease Rv3671c; actives 0.048% (n = 320,000); inhibition, % at 5.96 µM; in the data active = inhibition above about 38%;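 also: extracellular domain of Rv3671c used as enzyme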
Mtb FBA inh: inhibits M. tuberculosis FBA enzyme. inhibition, % at 1 µM. P9WQA3. actives 2.3% (n = 360,000). purified M. tuberculosis FBA, fluorescence read-out
Target sequence (P9WQA3 whole entry, looked up): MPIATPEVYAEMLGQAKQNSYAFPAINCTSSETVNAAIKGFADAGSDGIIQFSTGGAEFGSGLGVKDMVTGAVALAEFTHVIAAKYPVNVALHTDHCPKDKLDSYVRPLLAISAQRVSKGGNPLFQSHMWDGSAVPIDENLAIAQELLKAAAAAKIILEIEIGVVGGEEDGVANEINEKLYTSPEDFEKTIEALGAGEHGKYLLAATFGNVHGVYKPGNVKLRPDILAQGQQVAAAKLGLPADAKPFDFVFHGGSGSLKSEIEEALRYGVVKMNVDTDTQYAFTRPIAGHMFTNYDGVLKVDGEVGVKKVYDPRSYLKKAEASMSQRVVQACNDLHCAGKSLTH
Mtb BioA inh: inhibitors of Mycobacterium tuberculosis BioA enzyme; inhibition, % at 9.99 µM; actives 0.096% (n = 360,000); purified M. tuberculosis BioA enzyme, plate reader; in the data active = inhibition above about 40%
FadD28 FP inh: inhibitors of Mycobacterium tuberculosis FadD28 bisubstrate binding; inhibition, % at 12.5 µM; actives 0.22% (n = 360,000); FadD28 bisubstrate probe binding, fluorescence polarization; in the data active = inhibition above about 8.5%, passing the limit was not always enough
GDH-TPI counter-1: counter-screen for M. tuberculosis FBA inhibitors: GDH-TPI coupled enzymes | GDH-TPI coupled enzyme counterscreen, NADH absorbance | inhibition, % at 4.8 µM | actives 1.2% (n = 360,000); in the data active = inhibition above about 30%
Mtb FBA confirm: Mtb FBA inhibition, confirmed. shares compounds with Mtb FBA inh. purified M. tuberculosis FBA, fluorescence read-out. inhibition, % at 1 µM. actives 78% (n = 5,600). AID 651616
GDH-TPI counter-2: inhibits GDH-TPI coupling enzymes, flagging Mtb FBA hits | shares compounds with Mtb FBA inh | GDH-TPI coupled enzyme counterscreen, fluorescence | inhibition, % at 1 µM | actives 81% (n = 5,600) | AID 652141; in the data active = inhibition above about 10%
Each line names hits and unclear results; the compound was inactive in the other large screens (follow-up assays come after a bar, where shown). Rule as the data show it, unless noted: active = inhibition above about 27%; inactive = the rest.

O=C1N=C(c2ccccc2)C(c2ccccc2)N1 (stereo unspecified)	Mtb FBA inh 90.8 | Mtb FBA confirm inactive | GDH-TPI counter-2 inactive
Cc1cc(-c2ccccc2)n2nc(C)c(C#N)c2n1	Mtb FBA inh 27.3 | Mtb FBA confirm active | GDH-TPI counter-2 active
Cc1cccc(-c2nc(C#N)c(NC3CCCCC3)o2)c1	Mtb FBA inh 95.9 | Mtb FBA confirm 34.6 | GDH-TPI counter-2 27.0
CCOC(=O)c1ccc2nc(C)c3c(c2c1)OC(C)C3 (stereo unspecified)	Mtb FBA inh 38 | Mtb FBA confirm 175 | GDH-TPI counter-2 130
Cn1ccc2c(-c3cccc4ccccc34)cc3c(c21)C1CCC3O1 (stereo unspecified)	Mtb FBA inh 57.6 (no result: Rv3671c protease, GDH-TPI counter-1) | Mtb FBA confirm 60.0 | GDH-TPI counter-2 41.5
CN(C)S(=O)(=O)c1cccc(NC(=O)COC(=O)c2ccc3ccccc3n2)c1	none
O=c1c(-c2ccccc2Cl)coc2c(CN3CCCCC3)c(O)ccc12	Mtb FBA inh 80 | Mtb FBA confirm 64 | GDH-TPI counter-2 60
CN(CC(=O)Nc1ccc(Br)cc1)Cc1ccccc1	none
COc1cc2cc(C(c3nnnn3Cc3ccc(F)cc3)N3CCCCCC3)c(=O)[nH]c2cc1OC (stereo unspecified)	Mtb FBA inh 49.0 (no result: Mtb BioA inh) | Mtb FBA confirm inactive | GDH-TPI counter-2 inactive
CCCc1cc(=O)oc2cc(C)cc(OCC(=O)NCc3ccccn3)c12	Mtb FBA inh 55 | Mtb FBA confirm 28 | GDH-TPI counter-2 32
C[C@H](O)[C@@H]1C(=O)N2CCc3c([nH]c4ccccc34)[C@@H]2C[C@@H]1N(C)S(=O)(=O)c1ccccc1	Mtb FBA inh 71.9 (no result: Rv3671c protease, Mtb BioA inh) | Mtb FBA confirm active | GDH-TPI counter-2 active
C[C@@H]1CCCCO[C@H](CN(C)S(=O)(=O)c2cccs2)[C@@H](C)CN([C@@H](C)CO)C(=O)c2cc(NC(=O)Nc3ccccc3)ccc2O1	none (no result: Rv3671c protease, Mtb FBA inh, FadD28 FP inh, GDH-TPI counter-1)
COc1ccccc1CNS(=O)(=O)c1c(C)nc2scc(C)n2c1=O	none
Cc1ncc(CO)c(/C=N/NC(=O)c2ccoc2C)c1O	Mtb FBA inh 33 (no result: Rv3671c protease) | Mtb FBA confirm inactive | GDH-TPI counter-2 inactive
Cc1ccc2nc(N3C(=O)CNC3=S)sc2c1	none
Cc1cc(OCC(=O)NCc2ccccn2)c2c(C)cc(=O)oc2c1	Mtb FBA inh 79 | Mtb FBA confirm 103 | GDH-TPI counter-2 72
COCC(=O)Nc1ccc2c(c1)[C@@H]1C[C@H](CC(=O)NCc3ccccc3F)O[C@H](CO)[C@@H]1O2	none (no result: Rv3671c protease, Mtb FBA inh, FadD28 FP inh, GDH-TPI counter-1)
O=C(C[C@H]1C=C[C@@H](NC(=O)c2ccc(F)cc2)[C@H](CO)O1)NCCc1ccccc1	none (no result: Rv3671c protease, Mtb FBA inh, FadD28 FP inh, GDH-TPI counter-1)
O=C1c2cccc3cccc(c23)C(=O)N1c1ccccn1	Mtb FBA inh 51 | Mtb FBA confirm inactive | GDH-TPI counter-2 inactive
CN1C(=O)c2cc(NC(=O)Cc3cccs3)ccc2OC[C@@H]2O[C@@H](CC(=O)NCc3ccc(-c4ccccc4)cc3)CC[C@H]21	none (no result: Rv3671c protease, Mtb FBA inh, FadD28 FP inh, GDH-TPI counter-1)
CCOC(=O)NN1C(=O)c2ccccc2NC12CCCC2	Mtb FBA inh 59 (no result: Mtb BioA inh) | Mtb FBA confirm 163 | GDH-TPI counter-2 139
Cc1cc(-n2ccnc2)n2c(nc3ccccc32)c1C#N	none
N#Cc1nc(-c2ccco2)oc1NCCCn1ccnc1	Mtb FBA inh 60 (no result: Mtb BioA inh) | Mtb FBA confirm 121 | GDH-TPI counter-2 93
Cc1ccc(S(=O)(=O)N(C)C[C@H]2Oc3cc(C#Cc4ccncc4)ccc3S(=O)(=O)N([C@H](C)CO)C[C@@H]2C)cc1	none (no result: Rv3671c protease, Mtb FBA inh, FadD28 FP inh, GDH-TPI counter-1)
Cc1nc2scc(C)n2c(=O)c1S(=O)(=O)NC(C)c1ccccc1 (stereo unspecified)	Mtb FBA inh 37 | Mtb FBA confirm 40 | GDH-TPI counter-2 37
Cc1ccn2cc(-c3cccc(NC(=O)CCC(=O)O)c3)nc2c1	Mtb FBA inh 44.0 | Mtb FBA confirm 44.7 | GDH-TPI counter-2 33.6
CN(C)c1ccc(/C=C2\C(=O)NC(=O)N(Cc3ccc(F)cc3)C2=O)cc1	none
CC(C)CNC(=O)c1coc(=O)c(Br)c1	none
COc1ccc(NC(=O)N(C)C[C@@H]2OCCCC[C@@H](C)Oc3ccc(NC(=O)NC4CCCCC4)cc3C(=O)N([C@@H](C)CO)C[C@H]2C)cc1	none (no result: Rv3671c protease, Mtb FBA inh, FadD28 FP inh, GDH-TPI counter-1)
Cc1ccc(-c2ccc(CCC(=O)O)n2CC(=O)O)cc1	none
O=C1CC(C(=O)Nc2ccccc2)C2(CCCCC2)O1 (stereo unspecified)	Mtb FBA inh 50.1 (no result: Mtb BioA inh) | Mtb FBA confirm inactive | GDH-TPI counter-2 inactive

Screens as filed in PubChem.
